# Source: the supplement of paper PMC4466140
# Assays:
# Assay in all cases: SPOT peptide array binding signal intensity (averaged, normalized) (arbitrary units (background-subtracted, floor 0; scale differs between SH3 domains)); higher = stronger binding of the SH3 domain to the peptide
# SpBzz1-D2 = target: SpBzz1-D2
# Procedure, shortened: (§1)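 E. coli BL21(DE3) was used to express GST-fused SH3 domains from four yeast species, which were then purified on glutathione Sepharose. These were incubated at 10 μg/ml in TBS-based blocking buffer overnight at 4°C on cellulose membranes carrying synthetic 15-mer peptides, in which cysteines were replaced by serines. Binding signal is the replicate average of normalized, background-subtracted spot intensity, in arbitrary units that differ between domains.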
# SpCyk3 = target: SpCyk3
# Procedure, shortened: as §1
# SpHof1 = target: SpHof1
# Procedure, shortened: as §1
# SpHof1-2 = target: SpHof1-2
# Procedure, shortened: as §1
# SpHof1-3 = target: SpHof1-3
# Procedure, shortened: as §1
# SpHse1 = target: SpHse1
# Procedure, shortened: as §1
# SpLsb1 = target: SpLsb1
# Procedure, shortened: as §1
# SpLsb4 = target: SpLsb4
# Procedure, shortened: as §1
# SpMyo1 = target: SpMyo1
# Procedure, shortened: as §1
# SpNbp2 = target: SpNbp2
# Procedure, shortened: as §1
# SpPex13 = target: SpPex13
# Procedure, shortened: as §1
# SpRvs167 = target: SpRvs167
# Procedure, shortened: as §1
# SpSla1-D1-D2 = target: SpSla1-D1-D2
# Procedure, shortened: as §1
# SpSla1-D3 = target: SpSla1-D3
# Procedure, shortened: as §1
# AgAbp1 = target: AgAbp1
# Procedure, shortened: as §1
# AgBbc1 = target: AgBbc1
# Procedure, shortened: as §1
# AgBem1-D1 = target: AgBem1-D1
# Procedure, shortened: as §1
# AgBzz1-D1 = target: AgBzz1-D1
# Procedure, shortened: as §1
# AgBzz1-D2 = target: AgBzz1-D2
# Procedure, shortened: as §1
# AgCyk3 = target: AgCyk3
# Procedure, shortened: as §1
# AgFus1 = target: AgFus1
# Procedure, shortened: as §1
# AgHof1 = target: AgHof1
# Procedure, shortened: as §1
# AgHse1 = target: AgHse1
# Procedure, shortened: as §1
# AgLsb1 = target: AgLsb1
# Procedure, shortened: as §1
# AgLsb4 = target: AgLsb4
# Procedure, shortened: as §1
# AgMyo5 = target: AgMyo5
# Procedure, shortened: as §1
# AgNbp2 = target: AgNbp2
# Procedure, shortened: as §1
# AgRvs167 = target: AgRvs167
# Procedure, shortened: as §1
# AgSho1 = target: AgSho1
# Procedure, shortened: as §1
# AgSla1-D1-D2 = target: AgSla1-D1-D2
# Procedure, shortened: as §1
# AgSla1-D3 = target: AgSla1-D3
# Procedure, shortened: as §1
# CaAbp1-D1 = target: CaAbp1-D1
# Procedure, shortened: as §1
# CaAbp1-D2 = target: CaAbp1-D2
# Procedure, shortened: as §1
# CaBbc1 = target: CaBbc1
# Procedure, shortened: as §1
# CaBem1-D1 = target: CaBem1-D1
# Procedure, shortened: as §1
# CaBzz1-D1 = target: CaBzz1-D1
# Procedure, shortened: as §1
# CaBzz1-D2 = target: CaBzz1-D2
# Procedure, shortened: as §1
# CaCyk3 = target: CaCyk3
# Procedure, shortened: as §1
# CaFus1 = target: CaFus1
# Procedure, shortened: as §1
# CaHof1 = target: CaHof1
# Procedure, shortened: as §1
# CaHse1 = target: CaHse1
# Procedure, shortened: as §1
# CaLsb1 = target: CaLsb1
# Procedure, shortened: as §1
# CaLsb4 = target: CaLsb4
# Procedure, shortened: as §1
# CaMyo5 = target: CaMyo5
# Procedure, shortened: as §1
# CaNbp2 = target: CaNbp2
# Procedure, shortened: as §1
# CaRvs167 = target: CaRvs167
# Procedure, shortened: as §1
# CaRvs167-3 = target: CaRvs167-3
# Procedure, shortened: as §1
# CaSho1 = target: CaSho1
# Procedure, shortened: as §1
# CaSla1-D1-D2 = target: CaSla1-D1-D2
# Procedure, shortened: as §1
# CaSla1-D3 = target: CaSla1-D3
# Procedure, shortened: as §1
# ScAbp1 = target: ScAbp1
# Procedure, shortened: as §1
# ScBbc1 = target: ScBbc1
# Procedure, shortened: as §1
# ScBem1-D1 = target: ScBem1-D1
# Procedure, shortened: as §1
# ScBzz1-D1 = target: ScBzz1-D1
# Procedure, shortened: as §1
# ScBzz1-D2 = target: ScBzz1-D2
# Procedure, shortened: as §1
# ScCyk3 = target: ScCyk3
# Procedure, shortened: as §1
# ScFus1 = target: ScFus1
# Procedure, shortened: as §1
# ScHof1 = target: ScHof1
# Procedure, shortened: as §1
# ScHse1 = target: ScHse1
# Procedure, shortened: as §1
# ScLsb1 = target: ScLsb1
# Procedure, shortened: as §1
# ScLsb2 = target: ScLsb2
# Procedure, shortened: as §1
# ScLsb3 = target: ScLsb3
# Procedure, shortened: as §1
# ScLsb4 = target: ScLsb4
# Procedure, shortened: as §1
# ScMyo3 = target: ScMyo3
# Procedure, shortened: as §1
# ScMyo5 = target: ScMyo5
# Procedure, shortened: as §1
# ScNbp2 = target: ScNbp2
# Procedure, shortened: as §1
# ScPex13 = target: ScPex13
# Procedure, shortened: as §1
# ScRvs167 = target: ScRvs167
# Procedure, shortened: as §1
# ScSho1 = target: ScSho1
# Procedure, shortened: as §1
# ScSla1-D1-D2 = target: ScSla1-D1-D2
# Procedure, shortened: as §1
# ScSla1-D3 = target: ScSla1-D3
# Procedure, shortened: as §1
# SpAbp1-D1 = target: SpAbp1-D1
# Procedure, shortened: as §1
# SpBbc1 = target: SpBbc1
# Procedure, shortened: as §1
# SpBzz1-D1 = target: SpBzz1-D1
# Procedure, shortened: as §1
binder,measurement,setting,value
KTRLRPAFIQQLWSS,SPOT peptide array binding signal intensity,SpBzz1-D2,1
same,SPOT peptide array binding signal intensity,SpCyk3,5
same,SPOT peptide array binding signal intensity,SpHof1,117
same,SPOT peptide array binding signal intensity,SpHof1-2,13.2
same,SPOT peptide array binding signal intensity,SpHof1-3,571
same,SPOT peptide array binding signal intensity,SpHse1,696
same,SPOT peptide array binding signal intensity,SpLsb1,≤ 0
same,SPOT peptide array binding signal intensity,SpLsb4,7
same,SPOT peptide array binding signal intensity,SpMyo1,3
same,SPOT peptide array binding signal intensity,SpNbp2,58.5
same,SPOT peptide array binding signal intensity,SpPex13,17
same,SPOT peptide array binding signal intensity,SpRvs167,6.67
same,SPOT peptide array binding signal intensity,SpSla1-D1-D2,≤ 0
same,SPOT peptide array binding signal intensity,SpSla1-D3,8
LPMNIQPDLPPRKIM,SPOT peptide array binding signal intensity,AgAbp1,11.5
same,SPOT peptide array binding signal intensity,AgBbc1,73.8
same,SPOT peptide array binding signal intensity,AgBem1-D1,263
same,SPOT peptide array binding signal intensity,AgBzz1-D1,≤ 0
same,SPOT peptide array binding signal intensity,AgBzz1-D2,5
same,SPOT peptide array binding signal intensity,AgCyk3,6
same,SPOT peptide array binding signal intensity,AgFus1,301
same,SPOT peptide array binding signal intensity,AgHof1,109
same,SPOT peptide array binding signal intensity,AgHse1,139
same,SPOT peptide array binding signal intensity,AgLsb1,904
same,SPOT peptide array binding signal intensity,AgLsb4,3030
same,SPOT peptide array binding signal intensity,AgMyo5,≤ 0
same,SPOT peptide array binding signal intensity,AgNbp2,152
same,SPOT peptide array binding signal intensity,AgRvs167,525
same,SPOT peptide array binding signal intensity,AgSho1,218
same,SPOT peptide array binding signal intensity,AgSla1-D1-D2,≤ 0
same,SPOT peptide array binding signal intensity,AgSla1-D3,2.5
same,SPOT peptide array binding signal intensity,CaAbp1-D1,63.5
same,SPOT peptide array binding signal intensity,CaAbp1-D2,59.5
same,SPOT peptide array binding signal intensity,CaBbc1,423
same,SPOT peptide array binding signal intensity,CaBem1-D1,42
same,SPOT peptide array binding signal intensity,CaBzz1-D1,290
same,SPOT peptide array binding signal intensity,CaBzz1-D2,98.2
same,SPOT peptide array binding signal intensity,CaCyk3,15
same,SPOT peptide array binding signal intensity,CaFus1,1460
same,SPOT peptide array binding signal intensity,CaHof1,≤ 0
same,SPOT peptide array binding signal intensity,CaHse1,224
same,SPOT peptide array binding signal intensity,CaLsb1,16.2
same,SPOT peptide array binding signal intensity,CaLsb4,7000
same,SPOT peptide array binding signal intensity,CaMyo5,60
same,SPOT peptide array binding signal intensity,CaNbp2,410
same,SPOT peptide array binding signal intensity,CaRvs167,1050
same,SPOT peptide array binding signal intensity,CaRvs167-3,0.5
same,SPOT peptide array binding signal intensity,CaSho1,799
same,SPOT peptide array binding signal intensity,CaSla1-D1-D2,409
same,SPOT peptide array binding signal intensity,CaSla1-D3,242
same,SPOT peptide array binding signal intensity,ScAbp1,16
same,SPOT peptide array binding signal intensity,ScBbc1,7.5
same,SPOT peptide array binding signal intensity,ScBem1-D1,1
same,SPOT peptide array binding signal intensity,ScBzz1-D1,13
same,SPOT peptide array binding signal intensity,ScBzz1-D2,10.5
same,SPOT peptide array binding signal intensity,ScCyk3,9
same,SPOT peptide array binding signal intensity,ScFus1,510
same,SPOT peptide array binding signal intensity,ScHof1,≤ 0
same,SPOT peptide array binding signal intensity,ScHse1,92
same,SPOT peptide array binding signal intensity,ScLsb1,362
same,SPOT peptide array binding signal intensity,ScLsb2,218
same,SPOT peptide array binding signal intensity,ScLsb3,5190
same,SPOT peptide array binding signal intensity,ScLsb4,3270
same,SPOT peptide array binding signal intensity,ScMyo3,14
same,SPOT peptide array binding signal intensity,ScMyo5,0.75
same,SPOT peptide array binding signal intensity,ScNbp2,348
same,SPOT peptide array binding signal intensity,ScPex13,234
same,SPOT peptide array binding signal intensity,ScRvs167,2170
same,SPOT peptide array binding signal intensity,ScSho1,682
same,SPOT peptide array binding signal intensity,ScSla1-D1-D2,192
same,SPOT peptide array binding signal intensity,ScSla1-D3,212
same,SPOT peptide array binding signal intensity,SpAbp1-D1,48
same,SPOT peptide array binding signal intensity,SpBbc1,≤ 0
same,SPOT peptide array binding signal intensity,SpBzz1-D1,362
same,SPOT peptide array binding signal intensity,SpBzz1-D2,5.5
same,SPOT peptide array binding signal intensity,SpCyk3,9.5
same,SPOT peptide array binding signal intensity,SpHof1,21.5
same,SPOT peptide array binding signal intensity,SpHof1-2,18.2
same,SPOT peptide array binding signal intensity,SpHof1-3,11
same,SPOT peptide array binding signal intensity,SpHse1,174
same,SPOT peptide array binding signal intensity,SpLsb1,160
same,SPOT peptide array binding signal intensity,SpLsb4,4630
same,SPOT peptide array binding signal intensity,SpMyo1,75
same,SPOT peptide array binding signal intensity,SpNbp2,59
same,SPOT peptide array binding signal intensity,SpPex13,42.5
same,SPOT peptide array binding signal intensity,SpRvs167,2340
same,SPOT peptide array binding signal intensity,SpSla1-D1-D2,2.5
same,SPOT peptide array binding signal intensity,SpSla1-D3,148
